Source: PubChem (National Center for Advancing Translational Sciences (NCATS))
Gal4-VP16 FLuc: VP16 counterscreen qHTS for inhibitors of ROR gamma transcriptional activity; 310,000 tested, 3.5% active; Drosophila S2 Gal4-VP16 UAS-luciferase, luminescence, 20 h; Potency, µM (highest dose often 53.6 µM), usual class: inhibitors;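 note: Gal4-VP16 expression switched on by copper sulfate through the metallothionein promoter; nearly all actives have a fitted effect of over 50% in size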
Luc counter: Counterscreen for Luciferase (Kinase-Glo TM) Inhibition; Potency, µM (top dose mostly 38.3 µM), hits mostly inhibitors; Luciferin 4-monooxygenase (Photuris pensylvanica), Q27757; Kinase-Glo luciferase, ATP luminescence, 8 min; 200,000 tested, 0.28% active; note: nearly all actives have a fitted effect of over 60% in size
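Kinase-Glo luciferase light output from ATP and luciferin was measured with 10 uM ATP, within the enzyme's linear range. Buffer: 50 mM imidazole pH 7.2, 50 mM KCl, 7 mM MgCl2, 0.01% Tween 20, 0.05% BSA; luminescence read after 8 min at ambient temperature.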
RORgamma inh: qHTS for inhibitors of ROR gamma transcriptional activity. Drosophila S2 Gal4-RORgamma UAS-luciferase reporter, 20 h. 310,000 tested, 5.4% active. Nuclear receptor ROR-gamma (Mus musculus), P51450. Potency, µM (titrated, usually from 53.6 µM), actives largely listed as inhibitors; note: nearly all actives have a fitted effect of over 60% in size
Target sequence (P51450 whole entry, looked up, the tested form may be a part): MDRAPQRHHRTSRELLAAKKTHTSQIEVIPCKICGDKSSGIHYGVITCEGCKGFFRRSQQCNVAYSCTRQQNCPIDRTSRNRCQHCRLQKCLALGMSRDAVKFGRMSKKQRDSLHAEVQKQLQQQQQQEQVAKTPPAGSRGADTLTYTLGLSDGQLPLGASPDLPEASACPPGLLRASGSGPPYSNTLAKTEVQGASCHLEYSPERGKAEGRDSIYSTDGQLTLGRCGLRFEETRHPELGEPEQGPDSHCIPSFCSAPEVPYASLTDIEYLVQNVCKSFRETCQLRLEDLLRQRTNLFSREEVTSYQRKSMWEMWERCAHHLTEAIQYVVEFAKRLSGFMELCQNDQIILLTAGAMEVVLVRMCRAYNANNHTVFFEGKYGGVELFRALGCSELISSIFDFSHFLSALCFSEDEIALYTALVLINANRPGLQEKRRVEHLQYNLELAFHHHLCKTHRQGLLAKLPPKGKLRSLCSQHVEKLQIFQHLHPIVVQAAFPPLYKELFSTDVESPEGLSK
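Drosophila S2 cells stably expressing Gal4-DBD/mouse RORγ fusion under metallothionein promoter plus UAS-luciferase; compound 1 h, then 700 uM CuSO4 induction for 20 h at ambient temperature; inhibition read as reduced luminescence.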
Of the large screens only hits and unclear results are named; the others gave an inactive call. This is a sample that favours compounds with a hit; in the whole collection about 6.2% have one here. Calls come from the whole dose curve; as a rule, active = well fitted curve in the direction sought with a large enough effect; inconclusive = small, poorly fitted or top-dose-only effect, or another doubt; inactive = no such curve, though single readings can be large; an effect the other way counts as inactive or inconclusive.

CCC1COC(Cn2cncn2)(c2ccc(Cl)cc2Cl)O1 (configuration not stated)	none (no result: Luc counter)
C[C@@H]1Cc2c(Cl)cc(C(=O)N[C@@H](Cc3ccccc3)C(=O)O)c(O)c2C(=O)O1	Gal4-VP16 FLuc 22µM, RORgamma inh inconclusive
C=C/C(=C/C(=O)C[C@H](C)C[C@@H](C)CC[C@H](O)[C@H](C)C(=O)C[C@@H](O)[C@H](C)[C@@H](C)OC(=O)C[C@@H](O)C1=C(C)C(=O)OC1=O)CC	Gal4-VP16 FLuc inconclusive, RORgamma inh inconclusive
N#Cc1cccc(NC(=O)N2CC[C@@]3(CCCN(C(=O)Oc4ccccc4)C3)C2)c1	none
Cl/C=C/CCl	none (no result: Luc counter)
O=C(Nc1cc(C(F)(F)F)cc(C(F)(F)F)c1)c1cc(Cl)ccc1O	Gal4-VP16 FLuc 1µM, RORgamma inh 0.89µM (no result: Luc counter)
COc1cc2c(cc1O)C[C@H]1NCCc3cc4c(c-2c31)OCO4	Gal4-VP16 FLuc inconclusive, RORgamma inh 10µM
C[C@H]1C2C=C[C@H]1[C@@H](C(=O)O)[C@@H]2c1c2ccc(=O)c(O)c-2oc2c(O)c(O)ccc12	none (no result: Gal4-VP16 FLuc, RORgamma inh)
CCOC(=O)Cn1cc([N+](=O)[O-])nc1[N+](=O)[O-]	Gal4-VP16 FLuc 13µM, RORgamma inh 10µM
CCOC(=O)Cn1cc(C(=O)c2ccccc2F)c2ccccc21	none
Nc1nc(N)c(N=Nc2ccc([As](=O)(O)O)cc2)c(=O)[nH]1	none (no result: Gal4-VP16 FLuc, RORgamma inh)
C(=NCCN1CCOCC1)=NC1CCCCC1	none (no result: Gal4-VP16 FLuc, RORgamma inh)
COc1ccc(CC2NCC(O)C2OC(C)=O)cc1 (configuration not stated)	Gal4-VP16 FLuc 0.079µM, RORgamma inh inconclusive
CN=C=S	none (no result: Luc counter)
NC(=S)c1cn(C2OC(CO)C(O)C2O)c2ncnc(N)c12 (configuration not stated)	Gal4-VP16 FLuc 2.5µM, RORgamma inh 7.1µM (no result: Luc counter)
CN1C(=O)/C(=C/c2cccn2-c2ccc3ccccc3c2)C(=O)NC1=S	RORgamma inh 13µM
O=C(c1ccc2c(=O)n(Cc3ccc4c(c3)OCO4)c(=S)[nH]c2c1)N1CCC2(CC1)OCCO2	Gal4-VP16 FLuc inconclusive, RORgamma inh 13µM
CN1CCc2cc3c(c4c2[C@H]1Cc1ccccc1-4)OCO3	none (no result: Luc counter)
CCCC[C@H]1C(=O)O[C@H](C)[C@H](NC(=O)c2cccc(NC=O)c2OC)C(=O)O[C@@H](C)[C@@H]1OC(=O)CC(C)C	Gal4-VP16 FLuc 1.8µM, RORgamma inh 1.8µM
O=C(O)[C@H]1C2c3ccccc3C(c3ccccc32)[C@@H]1C(=O)NCC1CC1	none (no result: Gal4-VP16 FLuc, RORgamma inh)
O=C(Nc1ccccc1C(=O)N/N=C/c1ccco1)c1ccccc1Cl	Gal4-VP16 FLuc inconclusive, RORgamma inh 3.5µM
CN1C2CCCC1CC(=O)C2	none (no result: Luc counter)
Cc1cc(OCC(=O)N[C@@H](Cc2ccccc2)C(=O)O)c2c3c(c(=O)oc2c1)CCCC3	none (no result: Luc counter)
CCCC(=O)O[C@@H]1[C@@H](C)[C@@]2(O)[C@@H](C=C(CO)C[C@@]3(O)C(=O)C(C)=C[C@@H]23)[C@@H]2C(C)(C)[C@]12OC(=O)CCC	none (no result: Luc counter)
CNc1ccccc1C(=O)O	none
C=CCc1ccc(OC)cc1	none
O=C(Nc1ccc(Cl)cc1C(=O)c1ccccc1Cl)c1ccco1	none
CCOC(=O)C(O)(c1ccc(NC(=S)NC(=O)c2ccc(Cl)cc2Cl)c(C)c1)C(F)(F)F (configuration not stated)	Gal4-VP16 FLuc inconclusive, RORgamma inh 13µM
O=C(Nc1cccc(C(=O)Nc2cc(C(=O)Nc3ccc([S+](=O)([O-])[O-])c4cc([S+](=O)([O-])[O-])cc(SOOO)c34)ccc2F)c1)Nc1cccc(C(=O)Nc2cc(C(=O)Nc3ccc([S+](=O)([O-])[O-])c4cc([S+](=O)([O-])[O-])cc([S+](=O)([O-])[O-])c34)ccc2F)c1	none (no result: Luc counter)
Cc1ccc(C(=O)Nc2nc3ccccc3n2CCN2CCCC2)cc1	Gal4-VP16 FLuc 7.1µM, RORgamma inh 2.5µM (no result: Luc counter)
CCCCCCCCCCCCCCCC[n+]1ccccc1	Gal4-VP16 FLuc 16µM, RORgamma inh inconclusive
CCOC(=O)C(NC(=O)CC)(Nc1ccc(C(O)(C(=O)OCC)C(F)(F)F)cc1C)C(F)(F)F (configuration not stated)	none
CC(C)c1ccc(C(O)(C(=O)O)c2ccc(C(C)C)cc2)cc1	none (no result: Gal4-VP16 FLuc, RORgamma inh)
O=C(Nc1cc(C(F)(F)F)ccc1O)Nc1cc(C(F)(F)F)ccc1O	Gal4-VP16 FLuc inconclusive (no result: Luc counter)
COc1ccc(CC(=O)N2CCN(C)CC2)cc1	none (no result: Luc counter)
CC(C)[C@@]1(NC(=O)[C@@H]2C[C@@H]3c4cccc5[nH]cc(c45)C[C@H]3N(C)C2)O[C@@]2(O)C3CCCN3C(=O)[C@H](Cc3ccccc3)N2C1=O (some centres not stated)	none (no result: Gal4-VP16 FLuc, RORgamma inh)
O=c1c2ccccc2[nH]c(=S)n1-c1ccc2c(c1)OCO2	Gal4-VP16 FLuc 10µM, RORgamma inh 2.8µM
COc1cc2c(cc1OC)-c1c3c(cc4c1[C@@H](C2)N(C)CC4)OCO3	Gal4-VP16 FLuc 13µM, RORgamma inh inconclusive
